# Results: PubChem BioAssay AID2284145 (EPA ToxCast)
# The source made the active and inactive calls. The calls were made as follows: active = hit-call score of the fitted dose curve at least 0.9, where 1 is the maximum; inactive = score below 0.9.
# Target: human Adrenoceptor beta1 Antagonism, ADRB1 (gene 153) (UniProt P08588)
# Assay: ERF_TW_GPCR_hADRB1: Eurofins (ERF) G Protein-Coupled Receptor (GPCR) Radioligand Binding LeadHunter Assay for human Adrenoceptor beta1 Antagonism
# Protocol: ERF_TW_GPCR_hADRB1 is a biochemical, single-readout assay that uses extracted gene-proteins in a cell-free assay. Measurements were taken 2 hour after chemical dosing in a 96-well plate. See beta1 Human Adrenoceptor GPCR Binding (Antagonist Radioligand) Assay, Panlabs.ERF_TW_GPCR_hADRB1 is an assay component calculated from the ERF_TW_GPCR_hADRB1 assay. It is designed to measure radioligand binding using a type of binding reporter as detected by scintillation counting with radiometry technology.Data from the assay component ERF_TW_GPCR_hADRB1 was analyzed at the assay endpoint, ERF_TW_GPCR_hADRB1, in the positive analysis fitting direction relative to DMSO as the negative control and baseline of activity. Using a type of binding reporter, loss-of-signal activity can be used to understand changes in radioligand binding as they relate to gene ADRB1. To generalize the intended target to other relatable targets, this assay endpoint is annotated to the gpcr intended target family, where the subfamily is adrenoceptor.
# Human recombinant adrenergic beta1 receptors expressed in HEK 293 cells are used in modified Tris-HCl buffer pH 7.4. A 25 ug aliquot is incubated with 0.03 nM [125I]Cyanopindolol for 120 minutes at 25C. […] Receptors are filtered and washed, the filters are then counted to determine [125I]Cyanopindolol specifically bound. […]
# human Adrenoceptor beta1 Antagonism, ADRB1 (gene 153), sequence (P08588 whole entry, looked up): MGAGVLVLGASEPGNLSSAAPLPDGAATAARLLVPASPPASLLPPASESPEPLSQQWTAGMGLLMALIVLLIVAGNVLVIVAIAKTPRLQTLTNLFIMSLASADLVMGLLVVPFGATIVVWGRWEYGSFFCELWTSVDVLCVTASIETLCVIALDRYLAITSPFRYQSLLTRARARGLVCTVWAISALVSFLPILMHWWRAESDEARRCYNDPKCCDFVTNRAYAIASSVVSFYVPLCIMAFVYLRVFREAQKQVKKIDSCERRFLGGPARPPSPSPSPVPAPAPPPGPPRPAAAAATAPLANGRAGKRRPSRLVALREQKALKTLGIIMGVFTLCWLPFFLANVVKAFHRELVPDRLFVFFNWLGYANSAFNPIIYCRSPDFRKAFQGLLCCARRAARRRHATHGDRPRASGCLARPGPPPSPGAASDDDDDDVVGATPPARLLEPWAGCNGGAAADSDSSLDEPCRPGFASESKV
row,SMILES,AC50
1,O=C(/C=C/c1ccc(O)cc1)CC(=O)/C=C/c1ccc(O)cc1,1130 nM (active)
